These results are taken from PubChem BioAssay.

A number with no mark means an inactive call. Calls of active or inactive are those of the source.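 The calls were made as follows: active = fluorescence slope higher than the sample average by over 3 SD (cut at about -0.22 in these data, passing the limit was not always enough); inactive = the rest.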

For the assay, the target named is Voltage-gated potassium channel subunit beta-2 (Rattus norvegicus) (UniProt P62483). The experiment in a line: inhibitors of rat Kvbeta2 reductase activity – biochemical, NADPH fluorescence, primary screen (AID 622).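 Also: slope of raw intensity against log time taken from 70 to 1610 s.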 The conditions noted are these: recombinant KvBeta, 4-cyanobenzaldehyde reduction, at 10 µM, active compounds read high.
Voltage-gated potassium channel subunit beta-2 (Rattus norvegicus), sequence (P62483 whole entry, looked up): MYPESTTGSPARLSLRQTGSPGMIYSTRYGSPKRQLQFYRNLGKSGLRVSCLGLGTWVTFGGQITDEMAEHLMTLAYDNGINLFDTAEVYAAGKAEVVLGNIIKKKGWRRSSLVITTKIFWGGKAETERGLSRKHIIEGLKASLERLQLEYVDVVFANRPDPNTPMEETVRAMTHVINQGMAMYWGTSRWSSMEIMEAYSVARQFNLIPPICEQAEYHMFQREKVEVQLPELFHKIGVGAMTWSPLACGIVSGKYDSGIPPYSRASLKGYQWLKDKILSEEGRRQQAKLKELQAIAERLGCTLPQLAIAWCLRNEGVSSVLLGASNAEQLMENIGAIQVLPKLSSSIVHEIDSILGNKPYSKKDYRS
Turning to `COCCNc1nc(C(C)(C)C)nc2c1nnn2Cc1ccccc1Cl`, the fluorescence slope is -0.462.

Regarding `CNC(=O)CSc1nnc(-c2cc(C)cc(C)c2)o1`, the fluorescence slope is -0.547.

On to `CC(C(=O)c1ccccc1)n1cnc2ccccc2c1=O` (stereo not given), for which the fluorescence slope is -0.525.

Regarding `COC(=O)COc1ccc(C(=O)OC)cc1`, the fluorescence slope was -0.456.

On to `CC(C)(C)OC(=O)N1CCN(c2ccc(NC(=O)c3cc4ccccc4oc3=O)cc2)CC1`, for which the fluorescence slope is -0.582.

On to `CCOC(=O)C1=C(Cn2cnc3ccccc32)NC(=O)NC1c1cc(C)ccc1C` (stereo not given), for which the fluorescence slope is -0.461.

On to `COc1cc(OC)cc(C(=O)NCCN2CCOCC2)c1`, for which the fluorescence slope was -0.573.

For the molecule `CC1=C(C(=O)OCCOC(C)C)C(c2cc3c(cc2Br)OCO3)C2=C(CCCC2=O)N1` (stereo not given), the fluorescence slope was -0.485.

`Cn1c(=O)c2ccccc2n(Cc2ccccc2F)c1=O`: the fluorescence slope was -0.451.

On to `COc1ccc(-c2noc(CCC(=O)Nc3nc4ccccc4s3)n2)cc1`, for which the fluorescence slope is -0.586.

`Cc1cc(C)n(Cc2nc3ccccc3n2C)n1`: the fluorescence slope is -0.577.

On to `COC(=O)c1ccccc1NC(=O)C1CCCCC1C(=O)O` (stereo not given), for which the fluorescence slope is -0.556.

For `COc1ccc(OC)c(NC(=O)CCN2CCN(c3ccccc3F)CC2)c1`, the fluorescence slope is -0.54.

Turning to `COc1ccc(-c2cn3c(C)c(C(=O)Nc4cc(NC(C)=O)ccc4OC)sc3n2)cc1`, the fluorescence slope was -0.166.

`COc1ccc(-n2nnc3c(=O)n(C/C=C/c4ccccc4)cnc32)cc1`: the fluorescence slope was -0.218.

For `Cc1ccc(S(=O)(=O)N2CCCC2C(=O)n2nc(C)cc2C)cc1` (stereo not given), the fluorescence slope is -0.341.

For `CCOC(=O)c1cnc(-n2nc(C)cc2C)nc1Nc1ccc(N(C)C)cc1`, the fluorescence slope is -0.574.

`Cc1ccc(S(=O)(=O)N2CCOCC2)cc1C(=O)Nc1ccccn1`: the fluorescence slope was -0.346.

Regarding `COC(=O)c1ccc(CNC(=O)COc2ccccc2Br)o1`, the fluorescence slope is -0.556.

Regarding `Cc1cc2oc(=O)cc(CN3CCCCC3)c2cc1C(C)C`, the fluorescence slope is -0.56.

Consider `Cc1ccc(N2CC(C(=O)Nc3nnc(C)s3)CC2=O)cc1` (stereo not given), for which the fluorescence slope is -0.542.

Consider `Cc1ccc(-c2[nH]nc3c2C(c2ccc(OC(=O)N4CCOCC4)cc2)C(C#N)=C(N)O3)cc1` (stereo not given), for which the fluorescence slope is -0.577.

For `COc1cccc(NC(=O)COc2ccccc2C(N)=O)c1`, the fluorescence slope is -0.589.

Turning to `CCSc1nc(O)c(CC)c(=O)n1C(C)CC` (stereo not given), the fluorescence slope is -0.556.

For `O=C(NCC(=O)N(CCc1ccccc1)C(C(=O)NC1CCCC1)c1cccnc1)c1ccco1` (stereo not given), the fluorescence slope was -0.493.

Take `CCCn1cnc2c(c1=O)c1nc3ccccc3nc1n2Cc1ccccc1OC`: the fluorescence slope was -0.483.

For the molecule `CCn1nnc(NC(=O)c2cc3ccccc3o2)n1`, the fluorescence slope was -0.297.

`c1ccc(-c2cn3cccnc3n2)cc1`: the fluorescence slope is -0.0209 (active).

Take `COc1ccccc1-n1cnc(N)c1C(C)=O`: the fluorescence slope was -0.586.

Regarding `CCOC(=O)C1CCCN(C(=O)c2ccc3c(=O)n(CCOC)c(=S)[nH]c3c2)C1` (stereo not given), the fluorescence slope was -0.386.

As to `COc1ccc(C2C(C#N)=C(C)NC3=C2C(=O)CC(C)(C)C3)c(OC)c1` (stereo not given), the fluorescence slope was -0.463.

For the molecule `O=C(CN1C(=O)NC(Cc2ccccc2)C1=O)Nc1ccccc1` (stereo not given), the fluorescence slope is -0.594.

Regarding `COC(=O)c1ccccc1NC(=O)Cn1c(-c2nonc2N)nc2ccccc21`, the fluorescence slope was -0.537.

Regarding `CCCc1cc(=O)n2[nH]c(-c3ccc(Br)cc3)cc2n1`, the fluorescence slope is -0.473.

Turning to `COc1ccc(OC)c(N2Cc3cc(C)c(C)cc3C2)c1`, the fluorescence slope is -0.476.

On to `CC1CCCC(NC(=O)CSc2ncccc2C(=O)O)C1C` (stereo not given), for which the fluorescence slope is -0.566.

For `O=c1cc(-c2ccccc2)[nH]c2nc3ccccc3n12`, the fluorescence slope was -0.422.

Consider `CCN1CCN(S(=O)(=O)c2ccc(S(=O)(=O)N(CC)Cc3ccccc3)cc2)CC1`, for which the fluorescence slope was -0.527.

Take `CCOC(=O)C1CCCN(C(=O)c2cc3c(C)nc4ccccc4c3o2)C1` (stereo not given): the fluorescence slope is -0.522.

Regarding `CCCC(=O)Nc1ccc(NC(=O)c2cccs2)cn1`, the fluorescence slope is -0.578.
